# Measured values reported in PubChem BioAssay (NCI).
# The panel holds about 79,000 compounds, 15% with a hit somewhere; the sample as a whole holds those more often. Unmarked numbers belong to inactive results. Active and inactive are the calls of the source. Rule as the data show it: active = growth inhibition above about 70%; inactive = the rest.
# How the values were obtained:
# [1] = NCI Yeast Anticancer Drug Screen. Data for the rad52 strain (AID 147);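 also: 0% = growth of vehicle-treated control cultures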; settings: S. cerevisiae rad52 mutant growth inhibition, stronger effect = higher value
# In short: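 Here a repair-compromised yeast strain receives each compound; its growth is then quantified and normalised to vehicle-only controls.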
# [2] = NCI Yeast Anticancer Drug Screen. Data for the wt1 strain (AID 149);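 also: 0% = growth of vehicle-treated wt1 cultures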; settings: S. cerevisiae wt1 strain (SPY 50644) growth inhibition, stronger effect = higher value
# In short: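 Vehicle-normalised growth inhibition; strain wt1; compound exposure.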
# [3] = NCI Yeast Anticancer Drug Screen. Data for the rad50EPP+ strain (AID 151);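 also: 0% = growth of vehicle-treated control cultures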; settings: S. cerevisiae rad50 mutant strain, stronger effect = higher value
# In short: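 Read-out is yeast growth inhibition relative to vehicle; cells used were the rad50EPP+ strain.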
# [4] = NCI Yeast Anticancer Drug Screen. Data for the mgt1 strain (AID 153); settings: S. cerevisiae mgt1 mutant growth inhibition, stronger effect = higher value
# In short: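 Measured: inhibition of mgt1 yeast growth by compound, normalized to vehicle-treated cultures.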
# [5] = NCI Yeast Anticancer Drug Screen. Data for the rad50 strain (AID 155);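 also: 0% = growth of vehicle-only cultures of the same strain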; settings: S. cerevisiae rad50 strain growth inhibition, stronger effect = higher value
# In short: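 A DNA repair-deficient yeast mutant serves as the test organism; compound-induced growth inhibition is calculated against vehicle-treated cells.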
# [6] = NCI Yeast Anticancer Drug Screen. Data for the mec2-1 strain (AID 157); settings: S. cerevisiae mec2-1 strain, stronger effect = higher value
# In short: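 Using mec2-1 yeast: add compound, measure growth, express inhibition versus vehicle-treated cultures.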
# [7] = NCI Yeast Anticancer Drug Screen. Data for the rad14 strain (AID 159);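 also: 0% = growth of vehicle-treated control cultures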; settings: S. cerevisiae rad14 strain growth inhibition, stronger effect = higher value
# In short: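 Vehicle-treated cultures served as the baseline for growth inhibition of a DNA repair-mutant yeast strain exposed to each compound.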
# [8] = NCI Yeast Anticancer Drug Screen. Data for the sgs1 mgt1 strain (AID 161);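 also: 0% = growth of cultures given vehicle only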; settings: S. cerevisiae sgs1 mgt1 strain, stronger effect = higher value
# In short: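 Growth of a repair-deficient yeast mutant was monitored after compound treatment and expressed as inhibition relative to vehicle-treated cultures.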
# [9] = NCI Yeast Anticancer Drug Screen. Data for the CLN2oe strain (AID 163);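 also: 0% = growth of vehicle-only control cultures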; settings: S. cerevisiae CLN2oe strain, stronger effect = higher value
# In short: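 Whole-cell yeast growth assay. A strain engineered for altered cell-cycle control received compound, and inhibition relative to vehicle-treated cultures was recorded.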
# [10] = NCI Yeast Anticancer Drug Screen. Data for the cln2 rad14 strain (AID 165);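 also: 0% = growth equal to vehicle treated cultures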; settings: S. cerevisiae cln2 rad14 strain, stronger effect = higher value
# In short: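 Yeast strain cln2 rad14, bearing defects in cell cycle control and DNA repair, serves as the test system; values reflect growth inhibition compared with vehicle.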
# [11] = NCI Yeast Anticancer Drug Screen. Data for the bub3 strain (AID 167); settings: S. cerevisiae bub3 mutant strain, stronger effect = higher value
# In short: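 Inhibition values come from growth of compound-treated mutant yeast normalised to vehicle-treated controls.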
# [12] = NCI Yeast Anticancer Drug Screen. Data for the wt2 strain (AID 169);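 also: 0% = growth of vehicle-treated yeast cultures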; settings: S. cerevisiae wt2 strain growth inhibition, stronger effect = higher value
# In short: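 Treated yeast vs. vehicle-treated yeast: growth inhibition determined.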
# [13] = NCI Yeast Anticancer Drug Screen. Data for the mlh1 strain (AID 171);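 also: 0% = growth of vehicle-treated control cultures of the same strain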; settings: S. cerevisiae mlh1 strain growth inhibition, stronger effect = higher value
# In short: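 A yeast strain with a defined genetic lesion serves as the test organism. Cultures receive compound or vehicle, and growth is measured.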
# [14] = NCI Yeast Anticancer Drug Screen. Data for the sgs1 strain (AID 173);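 also: 0% = growth of vehicle-only control cultures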; settings: S. cerevisiae sgs1 mutant, stronger effect = higher value
# In short: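 A genetically defined yeast mutant is incubated with the test compound, and its growth is compared to that of the same strain given vehicle.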
# [15] = NCI Yeast Anticancer Drug Screen. Data for the mlh1 rad18 strain (AID 175); settings: S. cerevisiae mlh1 rad18 strain growth inhibition, stronger effect = higher value
# In short: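 Steps: expose repair-defective yeast to compound; measure growth; express inhibition against vehicle-treated controls.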
# [16] = NCI Yeast Anticancer Drug Screen. Data for the rad18 strain (AID 177); settings: S. cerevisiae rad18 mutant growth inhibition, stronger effect = higher value
# In short: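 Measured value is growth inhibition of a yeast strain bearing a DNA repair alteration, referenced to vehicle-treated cells.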
# [17] = at 5.0 µM (retest, dose inferred, filed as 0.5)
# [18] = at 50.0 µM (retest, dose inferred, filed as 5.0)
smiles,measurement,setting,value
CCC(=O)c1cc(C(=O)C(=S)SC)cc(C(=O)C(=S)SC)c1,growth inhibition,[1]; at 1.2 µM,1%
same,growth inhibition,[1]; at 3.7 µM,57%
same,growth inhibition,[1]; at 11.0 µM,97% (active)
same,growth inhibition,[1]; at 33.0 µM,97% (active)
same,growth inhibition,[1]; at 100.0 µM,90% (active)
same,growth inhibition,[2]; at 1.2 µM,-2%
same,growth inhibition,[2]; at 3.7 µM,17%
same,growth inhibition,[2]; at 11.0 µM,93% (active)
same,growth inhibition,[2]; at 33.0 µM,98% (active)
same,growth inhibition,[2]; at 100.0 µM,96% (active)
same,growth inhibition,[3]; at 1.2 µM,3%
same,growth inhibition,[3]; at 3.7 µM,50%
same,growth inhibition,[3]; at 11.0 µM,86% (active)
same,growth inhibition,[3]; at 33.0 µM,96% (active)
same,growth inhibition,[3]; at 100.0 µM,93% (active)
same,growth inhibition,[4]; at 1.2 µM,-12%
same,growth inhibition,[4]; at 3.7 µM,51%
same,growth inhibition,[4]; at 11.0 µM,99% (active)
same,growth inhibition,[4]; at 33.0 µM,98% (active)
same,growth inhibition,[4]; at 100.0 µM,95% (active)
same,growth inhibition,[5]; at 1.2 µM,1%
same,growth inhibition,[5]; at 3.7 µM,43%
same,growth inhibition,[5]; [17],30%
same,growth inhibition,[5]; at 11.0 µM,96% (active)
same,growth inhibition,[5]; at 33.0 µM,97% (active)
same,growth inhibition,[5]; [18],96% (active)
same,growth inhibition,[5]; at 50.0 µM,85.4% (active)
same,growth inhibition,[5]; at 100.0 µM,89% (active)
same,growth inhibition,[6]; at 1.2 µM,-9%
same,growth inhibition,[6]; at 3.7 µM,36%
same,growth inhibition,[6]; [17],56%
same,growth inhibition,[6]; at 11.0 µM,98% (active)
same,growth inhibition,[6]; at 33.0 µM,98% (active)
same,growth inhibition,[6]; [18],96% (active)
same,growth inhibition,[6]; at 50.0 µM,86.8% (active)
same,growth inhibition,[6]; at 100.0 µM,95% (active)
same,growth inhibition,[7]; at 1.2 µM,1%
same,growth inhibition,[7]; at 3.7 µM,22%
same,growth inhibition,[7]; at 11.0 µM,94% (active)
same,growth inhibition,[7]; at 33.0 µM,98% (active)
same,growth inhibition,[7]; at 100.0 µM,95% (active)
same,growth inhibition,[8]; [17],22%
same,growth inhibition,[8]; [18],96% (active)
same,growth inhibition,[8]; at 50.0 µM,85.3% (active)
same,growth inhibition,[9]; at 1.2 µM,28%
same,growth inhibition,[9]; at 3.7 µM,69%
same,growth inhibition,[9]; at 11.0 µM,96% (active)
same,growth inhibition,[9]; at 33.0 µM,98% (active)
same,growth inhibition,[9]; at 100.0 µM,91% (active)
same,growth inhibition,[10]; [17],-3%
same,growth inhibition,[10]; [18],37%
same,growth inhibition,[10]; at 50.0 µM,88.7% (active)
same,growth inhibition,[11]; at 1.2 µM,6%
same,growth inhibition,[11]; at 3.7 µM,44%
same,growth inhibition,[11]; [17],35%
same,growth inhibition,[11]; at 11.0 µM,98% (active)
same,growth inhibition,[11]; at 33.0 µM,98% (active)
same,growth inhibition,[11]; [18],68%
same,growth inhibition,[11]; at 50.0 µM,86.7% (active)
same,growth inhibition,[11]; at 100.0 µM,91% (active)
same,growth inhibition,[12]; at 1.2 µM,19%
same,growth inhibition,[12]; at 3.7 µM,59%
same,growth inhibition,[12]; at 11.0 µM,98% (active)
same,growth inhibition,[12]; at 33.0 µM,98% (active)
same,growth inhibition,[12]; at 100.0 µM,94% (active)
same,growth inhibition,[13]; at 1.2 µM,0%
same,growth inhibition,[13]; at 3.7 µM,40%
same,growth inhibition,[13]; at 11.0 µM,98% (active)
same,growth inhibition,[13]; at 33.0 µM,96% (active)
same,growth inhibition,[13]; at 100.0 µM,93% (active)
same,growth inhibition,[14]; at 1.2 µM,27%
same,growth inhibition,[14]; at 3.7 µM,62%
same,growth inhibition,[14]; at 11.0 µM,98% (active)
same,growth inhibition,[14]; at 33.0 µM,98% (active)
same,growth inhibition,[14]; at 100.0 µM,95% (active)
same,growth inhibition,[15]; [17],42%
same,growth inhibition,[15]; [18],96% (active)
same,growth inhibition,[15]; at 50.0 µM,86.8% (active)
same,growth inhibition,[16]; at 1.2 µM,-6%
same,growth inhibition,[16]; at 3.7 µM,49%
same,growth inhibition,[16]; at 11.0 µM,97% (active)
same,growth inhibition,[16]; at 33.0 µM,98% (active)
same,growth inhibition,[16]; at 100.0 µM,94% (active)
